Reference: PubChem BioAssay (NCI)
This is part of a sample that, as a whole, favours compounds with a hit. Of some 83,000 tested, about 20% had one in any assay.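 The test compound was applied at a single concentration to cells in 96-well plates for 48 hours, and percent growth was recorded.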 Unmarked numbers belong to inactive results. Active and inactive are the calls of the source. Rule for the calls: active = growth percent below 10; inactive = the rest.

Each compound was assayed on CCRF-CEM leukemia (assay: NCI-60 one-dose screen, 48 h (100 = growth as untreated, 0 = no growth, -100 = all killed)). Conditions: 10 µM unless noted.

Compound | growth
N#Cc1cccc(CN2CCC3=C(C2)C(=O)N(Cc2ccc(Cl)cc2)C2=NCCN23)c1 | 33.1%
COc1ccc(Oc2ccc(/C=N/NC(=O)CSc3nc4ccccc4c(=O)n3-c3ccc(Cl)cc3)cc2)cc1 | 63.5%
C#CCOc1ccc(/C=N\Nc2nc(-c3ccc(C)cc3)cs2)cc1OC | 90.4%
C=CCOc1cccc(/C=C2\SC(=S)N(C3CC(=O)N(c4ccc(Br)cc4)C3=O)C2=O)c1 (stereo unspecified) | 96.7%
COc1ccc(S(=O)(=O)NCCCNc2nccc(-c3[nH]c(-c4ccccc4)nc3-c3ccc(Cl)c(O)c3)n2)cc1 | 40.3%
CCn1c2ccccc2c2cc(-n3nncc3-c3ccccc3)ccc21 | 19.5%
N#Cc1cccc(CN2CCC3=C(C2)C(=O)N(Cc2ccc(Cl)cc2)C2=NCCCN23)c1 | 37.1%
COc1ccc(COc2ccc(/C=C3\C(=O)Nc4ccccc43)cc2OC)cc1 | 104%
O=C(NNc1nc2cc(F)ccc2n2c(CN3CC4CNCC4C3)ccc12)c1cnccn1 (stereo unspecified) | 12.1%
COc1ccc2[nH]cc(-c3csc4nc(-c5ccccc5)cn34)c2c1 | 16.2%
COC(=O)C[Se]C(=O)Cc1c(C)n(C(=O)c2ccc(Cl)cc2)c2ccc(OC)cc12 | 50.1%
CCOc1ccc(NC2=C(Cl)C(=O)c3nc(C)ccc3C2=O)cc1 | 0.626% (active)
COc1cccc(/C=C(/C)c2ccc3cccc(OC)c3[o+]2)c1O | 104%
NC(N)=Nc1ccc(Oc2cccc(NC(N)=Nc3ccc(Cl)c(C(F)(F)F)c3)c2)cc1 | 61.8%
COc1ccc(CCOc2cc3c(cc2OC)CCN(C(=O)NCc2cocn2)C3c2ccc(C)cc2C)cc1 (stereo unspecified) | 26.4%
O=C1C(c2ccccc2)=C(N2CCc3ccccc32)OC1(Cl)Cl | -17.8% (active)
O=C(NNc1nc2cc(F)ccc2n2c(CN3CCCC3)ccc12)c1cnccn1 | 6.67% (active)
O=C(NNc1nc2cc(F)cc(F)c2n2cccc12)c1cnccn1 | 10.6%

Compound | growth
O=C(O)c1ccc(-n2cc(CNc3cc(F)c(F)c(F)c3)c(-c3ccc(F)cc3)n2)cc1 | 82.7%
COc1ccc(NC2=C(Cl)C(=O)c3nc(C)ccc3C2=O)cc1OC | 15.3%
O=C(NNc1nc2cc(F)c(F)cc2n2c(CN3CC4CNCC4C3)ccc12)c1cnccn1 (stereo unspecified) | 9.82% (active)
C[C@H](CCC(=O)NCc1ccc(C(=O)Nc2ccccc2N)cc1)[C@H]1CC[C@H]2[C@@H]3[C@@H](O)C[C@@H]4C[C@H](O)CC[C@]4(C)[C@H]3CC[C@]12C | 7.16% (active)
CC(=O)c1cc(C(=O)c2ccc(Br)cc2)n2cc(C)cc(C)c12 | 97%
NC(=O)c1cccc(-n2ccc3cc(NC(=O)Nc4ccc(N5CCOCC5)c(C(F)(F)F)c4)ccc32)n1 | 1.21% (active)
COc1ccc2c(c1)c(CC(=O)[Se]CC(=O)O)c(C)n2C(=O)c1ccc(Cl)cc1 | 94.6%
CN(C)CCNC(=O)c1ccc(-c2nc3ccc4[nH]ncc4c3c3c2COCC3)cc1 | 2.22% (active)
COc1ccc2c(c1)c(CC(=O)[Se]CCC#N)c(C)n2C(=O)c1ccc(Cl)cc1 | 5.22% (active)
CN1CCN(Cc2ccc(NC(=O)c3cncc(C#Cc4cnc5ccc(OCC(C)(C)O)nn45)c3)cc2C(F)(F)F)CC1 | 6.09% (active)
CNC(=O)c1cc(N2CCc3cc(NC(=O)Nc4ccc(Cl)c(C(F)(F)F)c4)ccc32)ccn1 | 48.4%
O=C(CSc1nc2ccccc2c(=O)n1-c1ccc(Cl)cc1)N/N=C/c1ccc(N2CCCCC2)cc1 | 87%
CCOc1ccc(C(=O)Nc2ncc(Cc3ccc(F)cc3)s2)cc1 | 17.3%
Cc1c(Cl)cccc1S(=O)(=O)Nc1ccc2c(c1)C(=O)N(C1CCC(=O)NC1=O)C2=O (stereo unspecified) | 25.5%
CC/C(=C/c1cc(OC)ccc1O)c1ccc2cc(OC)ccc2[o+]1 | 39.3%
COc1c(N2CC3CCCNC3C2)c(F)cc2c(=O)c(C(=O)N/N=C/c3ccc4c(c3)OCO4)cn(C3CC3)c12 (stereo unspecified) | 31.7%
CN1CCN(Cc2ccc(NC(=O)c3cncc(C#Cc4cnc5ccc(OCC6(C)COC6)nn45)c3)cc2C(F)(F)F)CC1 | 1.98% (active)
O=C(NNc1nc2cc(F)c(F)cc2n2cccc12)c1cnccn1 | 14.4%
